TDP1 cell CPT: DT40-hTDP1 cell growth loss with CPT; chicken DT40 Tdp1-/-;hTDP1 cells + 20 nM CPT, ATP luminescence, 48 h; Potency, µM (titrated, usually from 46.2 µM), most hits filed as inhibitors; 420,000 tested, 12% active; AID 686979; note: nearly all actives have a fitted effect of over 55% in size
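Cell growth measured by CellTiter-Glo luminescence after a minimum 48 h, 37 C compound exposure with 20 nM CPT in Tdp1-knockout DT40 cells stably expressing hTDP1, seeded 400/well; qHTS titration format.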
DT40 TDP1 no CPT: qHTS for Inhibitors of human tyrosyl-DNA phosphodiesterase 1 (TDP1): qHTS in cells in absence of CPT; DT40 Tdp1-/- hTDP1 cells, no CPT, ATP luminescence, 48 h; Potency, µM (doses to about 46.2 µM), hits mostly inhibitors; 420,000 tested, 15% active; note: nearly all actives have a fitted effect of over 55% in size
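Compound effects on proliferation are scored in DT40 Tdp1-/-;hTDP1 cells in the absence of CPT. ATP levels (CellTiter-Glo luminescence) are recorded after a ≥48 hr, 37 °C incubation.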
RORg inh: inhibitors of mouse ROR gamma transcriptional activity | P51450 | Drosophila S2 Gal4-RORgamma UAS-luciferase reporter, 20 h | Potency, µM (top dose mostly 53.6 µM), hits mostly inhibitors | 310,000 tested, 5.4% active; note: nearly all actives have a fitted effect of over 60% in size
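Read-out: Photinus luciferase luminescence; inhibitors lower reporter signal. Insect Schneider cells with Gal4-ROR gamma fusion under metallothionein promoter, UAS reporter; 700 uM final copper sulfate induction, 20 hr, ambient temperature.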
VP16 counter: counter-screen for ROR gamma inhibitors: Gal4-VP16 reporter; Drosophila S2 Gal4-VP16 UAS-luciferase, luminescence, 20 h; Potency, µM (series often up to 53.6 µM), actives largely listed as inhibitors; 310,000 tested, 3.5% active; AID 2546;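 note: Gal4-VP16 expression switched on by copper sulfate through the metallothionein promoter; nearly all actives have a fitted effect of over 50% in size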
ELG1 DNA repair: ELG1-dependent DNA repair inhibition. HEK293T ELG1-luciferase reporter, luminescence, 16 h; DNA damage induced by 5-fluorouridine. Potency, µM (series often up to 46.1 µM), hits mostly inhibitors. 330,000 tested, 2.3% active; note: nearly all actives have a fitted effect of over 55% in size
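In this reporter screen, reduction of luminescence relative to DMSO vehicle indicated activity. Compounds and 5-fluorouridine were added together to 2,000 cells per well, incubated for 16 hr at 37 °C, then developed with ONE-Glo.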
ALOX12 inh: blocks human arachidonate 12S-lipoxygenase. P18054. purified 12hLO, xylenol orange hydroperoxide absorbance. Potency, µM (series often up to 108 µM), most hits filed as inhibitors. 580,000 tested, 1.1% active. AID 1671190
Target sequence (P18054 whole entry, looked up): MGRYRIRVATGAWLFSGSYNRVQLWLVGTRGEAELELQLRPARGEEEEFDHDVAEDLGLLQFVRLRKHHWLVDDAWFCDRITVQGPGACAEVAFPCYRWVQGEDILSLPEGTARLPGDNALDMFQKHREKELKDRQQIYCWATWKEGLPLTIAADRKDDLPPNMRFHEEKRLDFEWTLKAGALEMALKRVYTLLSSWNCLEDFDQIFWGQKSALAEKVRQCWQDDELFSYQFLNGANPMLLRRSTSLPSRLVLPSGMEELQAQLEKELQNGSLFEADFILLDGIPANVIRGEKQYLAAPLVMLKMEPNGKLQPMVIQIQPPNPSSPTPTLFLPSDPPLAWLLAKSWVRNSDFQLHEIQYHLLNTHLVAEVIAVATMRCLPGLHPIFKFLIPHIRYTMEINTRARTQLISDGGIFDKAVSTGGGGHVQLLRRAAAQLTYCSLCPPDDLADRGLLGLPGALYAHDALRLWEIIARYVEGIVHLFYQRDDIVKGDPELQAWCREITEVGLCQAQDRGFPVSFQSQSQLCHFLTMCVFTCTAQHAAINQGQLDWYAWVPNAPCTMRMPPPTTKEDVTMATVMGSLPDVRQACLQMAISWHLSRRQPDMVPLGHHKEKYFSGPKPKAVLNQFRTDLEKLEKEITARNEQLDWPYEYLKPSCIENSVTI
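Purified human 12hLO (150 nM final) in 25 mM Hepes, 0.01% Triton X-100, pH 7.0 was preincubated 15 min at room temperature with compound. Then 40 uM arachidonic acid was added, 30 min. Hydroperoxide was read by Fe-XO absorbance ratio 573/405 nm.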
Each line names hits and unclear results; the compound was inactive in the other large screens. Only some compounds are listed: those with a hit (about 15% of all), similar ones and a draw of the others. Calls come from the whole dose curve; as a rule, active = well fitted curve in the direction sought with a large enough effect; inconclusive = small, poorly fitted or top-dose-only effect, or another doubt; inactive = no such curve, though single readings can be large; an effect the other way counts as inactive or inconclusive.

Cc1ccc(OCCNS(=O)(=O)c2ccc(Cl)cc2)cc1	none (no result: RORg inh, VP16 counter)
O=C(c1ccoc1)N1CCCC(c2noc(COc3ccccc3)n2)C1 (stereo not drawn)	none (no result: TDP1 cell CPT, DT40 TDP1 no CPT, RORg inh, VP16 counter, ELG1 DNA repair)
CC(C)NC(=O)COc1ccc(OCc2ccccc2)cc1	TDP1 cell CPT inconclusive, DT40 TDP1 no CPT 29µM
COc1ccccc1Cc1c(C2CCCCC2)nc2c3ccccc3ccn12	TDP1 cell CPT inconclusive, DT40 TDP1 no CPT inconclusive (no result: RORg inh, VP16 counter, ELG1 DNA repair)
O=c1cc(C(F)(F)F)[nH]c2ccc(C(F)(F)F)cc12	TDP1 cell CPT 7.3µM, DT40 TDP1 no CPT 0.73µM, VP16 counter inconclusive, ELG1 DNA repair inconclusive
Cc1ccc2cc(CN(Cc3ccco3)C(=S)NCC3CCCO3)c(=O)[nH]c2c1 (stereo not drawn)	TDP1 cell CPT inconclusive, DT40 TDP1 no CPT 21µM, ELG1 DNA repair 21µM (no result: ALOX12 inh)
CCc1cccc(C)c1Nc1c(-c2cccs2)nc2ncccn12	TDP1 cell CPT inconclusive, DT40 TDP1 no CPT 16.4µM (no result: RORg inh, VP16 counter, ELG1 DNA repair)
O=C(CC1CCCCC1)NCc1cccnc1	none (no result: TDP1 cell CPT, DT40 TDP1 no CPT, RORg inh, VP16 counter, ELG1 DNA repair)
COc1ccc(C(CNC(=O)c2cc(S(=O)(=O)N3CCN(c4ccccc4)CC3)ccc2Cl)N(C)C)cc1 (stereo not drawn)	TDP1 cell CPT 20.6µM, DT40 TDP1 no CPT 18.4µM, ELG1 DNA repair inconclusive (no result: RORg inh, VP16 counter)
Cc1cc(C)c2nc(NC(=O)CCCn3c(=O)oc4ccccc43)sc2c1	none (no result: TDP1 cell CPT, DT40 TDP1 no CPT, RORg inh, VP16 counter, ELG1 DNA repair)
COc1ccc(-c2cn3cc(C)ccc3n2)cc1Br	DT40 TDP1 no CPT inconclusive, RORg inh inconclusive, VP16 counter 7.1µM, ELG1 DNA repair inconclusive
Cc1cc(/C=N\NC(=O)c2cccs2)c(C)n1-c1ccc2ncccc2c1	TDP1 cell CPT 13µM, DT40 TDP1 no CPT 10.3µM, RORg inh inconclusive, VP16 counter inconclusive, ELG1 DNA repair inconclusive
Cc1cn([C@H]2C[C@H](O)[C@@H](COS(=O)(=O)O)O2)c(=O)[nH]c1=O	TDP1 cell CPT 3.7µM, DT40 TDP1 no CPT 1.6µM (no result: RORg inh, VP16 counter)
O=S(=O)(NCCc1csc2nc(-c3ccccc3)nn12)c1ccc(Oc2ccccc2)cc1	TDP1 cell CPT inconclusive, DT40 TDP1 no CPT inconclusive (no result: RORg inh, VP16 counter, ELG1 DNA repair)
Cc1cc(C)cc(-n2c(C)cc(/C=N/NC(=O)c3cccc([N+](=O)[O-])c3C)c2C)c1	TDP1 cell CPT inconclusive, DT40 TDP1 no CPT 25.9µM, RORg inh 2.82µM, VP16 counter 4.47µM, ELG1 DNA repair inconclusive
Cn1ncc2c(Nc3ccccc3)nc(N3CCN(C(=O)c4ccco4)CC3)nc21	none (no result: TDP1 cell CPT, DT40 TDP1 no CPT, RORg inh, VP16 counter, ELG1 DNA repair)
Fc1ccc(N2CCN(Cc3nnc(-c4ccccc4)o3)CC2)cc1	none
O=C(COC(=O)c1ccc(OC(F)(F)F)cc1)Nc1ncccn1	TDP1 cell CPT 20.6µM (no result: RORg inh, VP16 counter)
O=c1[nH]cnc2c1ccn2C1OC(CO)C(O)C1O (stereo not drawn)	TDP1 cell CPT 0.16µM, DT40 TDP1 no CPT 0.15µM (no result: RORg inh, VP16 counter, ELG1 DNA repair)
O=C(NCc1ccc2c(c1)OCO2)c1ccccc1Cl	none (no result: RORg inh, VP16 counter, ELG1 DNA repair)
Cc1ccsc1C(=O)N1CCCC(Cc2nc(C3CCOCC3)no2)C1 (stereo not drawn)	none (no result: TDP1 cell CPT, DT40 TDP1 no CPT, RORg inh, VP16 counter, ELG1 DNA repair)
Cc1noc(C2CCCCCN2C(=O)NCC(C)C)n1 (stereo not drawn)	none (no result: TDP1 cell CPT, DT40 TDP1 no CPT, RORg inh, VP16 counter, ELG1 DNA repair)
CCOC(=O)C1CCCN(c2ncnc3c2cnn3-c2cccc(C)c2)C1 (stereo not drawn)	ELG1 DNA repair inconclusive
Cn1cnnc1-c1nn(C)c2c1CN(C(=O)c1n[nH]c3c1CCCCCC3)CC2	none (no result: TDP1 cell CPT, DT40 TDP1 no CPT, RORg inh, VP16 counter, ELG1 DNA repair)
COc1ccc(-n2c(=O)c(CCC(=O)N(C)Cc3ccccc3C)nc3ccccc32)cc1	TDP1 cell CPT inconclusive, DT40 TDP1 no CPT inconclusive, ELG1 DNA repair inconclusive, ALOX12 inh inconclusive
COc1ccc2cc3cc(C(=O)Nc4ccc5c(c4)OCCO5)oc3nc2c1	TDP1 cell CPT inconclusive, DT40 TDP1 no CPT inconclusive, VP16 counter inconclusive, ELG1 DNA repair inconclusive
Cc1cc(C)n2c(Br)c(CSc3nc4ccccc4s3)nc2n1	DT40 TDP1 no CPT 18µM, ELG1 DNA repair inconclusive
CC(C)(C)NC(=O)COc1ccc(CNc2ncn[nH]2)cc1	none
COc1ccc2cc3cc(C(=O)Nc4cc(OC)c(OC)c(OC)c4)oc3nc2c1	TDP1 cell CPT inconclusive, DT40 TDP1 no CPT inconclusive, ELG1 DNA repair 16.4µM
COC(=O)[C@H](CC(C)C)N(Cc1cn(Cc2ccccc2)nn1)S(=O)(=O)c1ccccc1Br	none (no result: TDP1 cell CPT, DT40 TDP1 no CPT, RORg inh, VP16 counter, ELG1 DNA repair)
Cc1oc(-c2cccc(Cl)c2)nc1CN1CCC(C(=O)NCCCN2CCN(c3ccccc3F)CC2)CC1	TDP1 cell CPT 2.91µM, DT40 TDP1 no CPT 3.66µM (no result: RORg inh, VP16 counter, ELG1 DNA repair)
CC(C)C(=O)N1c2nc(C(C)C)nn2C2(CCCCC2)[C@@H]2CCCC[C@@H]21	TDP1 cell CPT 6.5µM, DT40 TDP1 no CPT 4.6µM (no result: RORg inh, VP16 counter, ELG1 DNA repair)
O=C(CSc1nnc(COc2cccc3cccnc23)o1)c1ccc(F)cc1	TDP1 cell CPT 4.1µM, DT40 TDP1 no CPT 4.1µM, ELG1 DNA repair inconclusive
COc1cccc(CNC(=O)C(c2ccc(F)cc2)N(C)C)c1OC (stereo not drawn)	none (no result: TDP1 cell CPT, DT40 TDP1 no CPT, RORg inh, VP16 counter, ELG1 DNA repair)
